In the library only some 7.6% were active in any assay of this set; here they are far more common.
SW480 rerep: A quantitative high throughput screen for small molecules that induce DNA re-replication in SW480 colon adenocarcinoma cells | SW480 DNA re-replication, Hoechst DNA content imaging, 48 h | Potency, µM (series often up to 46.1 µM), usual class: activators | actives 1.8% (n = 340,000) | AID 624297, 2012; note: nearly all actives have a fitted effect of over 55% in size
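Compounds, transferred as 23 nL by pin tool, were incubated with cells for 48 hr; DNA content per nucleus was then quantified by Hoechst staining and fluorescence plate imaging.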
KCNH2 3.1 block: qHTS for Inhibitors of KCHN2 3.1: Mutant qHTS; U2OS KCNH2 3.1, thallium flux FluxOr; stronger effect = lower value; Potassium voltage-gated channel subfamily H member 2, brain isoform KCNH2 3.1 (human); activity change, % (tested at about 1.8 µM); actives 0.95% (n = 340,000);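 active = maximum activity change below -70%; inconclusive = maximum activity change from -70% to -50%; inactive = maximum activity change above -50%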;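 note: thallium influx rate constant from kinetic fluorescence after stimulation buffer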
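Measured as rate of thallium-driven FluxOr signal in transduced U2OS cells carrying the 3.1 channel, read kinetically for 2 min upon stimulation; values are rate constants scaled to DMSO control wells.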
hERG WT inh: qHTS for Inhibitors of KCHN2 3.1: Wildtype qHTS | U2OS, BacMam KCNH2, thallium flux FluxOr; stronger effect = lower value | actives 0.37% (n = 340,000) | activity change, % at 1.84 µM;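 active = maximum activity change below -70%; inconclusive = maximum activity change between -70% and -50%; inactive = maximum activity change above -50%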
Target sequence (Q12809 whole entry, looked up): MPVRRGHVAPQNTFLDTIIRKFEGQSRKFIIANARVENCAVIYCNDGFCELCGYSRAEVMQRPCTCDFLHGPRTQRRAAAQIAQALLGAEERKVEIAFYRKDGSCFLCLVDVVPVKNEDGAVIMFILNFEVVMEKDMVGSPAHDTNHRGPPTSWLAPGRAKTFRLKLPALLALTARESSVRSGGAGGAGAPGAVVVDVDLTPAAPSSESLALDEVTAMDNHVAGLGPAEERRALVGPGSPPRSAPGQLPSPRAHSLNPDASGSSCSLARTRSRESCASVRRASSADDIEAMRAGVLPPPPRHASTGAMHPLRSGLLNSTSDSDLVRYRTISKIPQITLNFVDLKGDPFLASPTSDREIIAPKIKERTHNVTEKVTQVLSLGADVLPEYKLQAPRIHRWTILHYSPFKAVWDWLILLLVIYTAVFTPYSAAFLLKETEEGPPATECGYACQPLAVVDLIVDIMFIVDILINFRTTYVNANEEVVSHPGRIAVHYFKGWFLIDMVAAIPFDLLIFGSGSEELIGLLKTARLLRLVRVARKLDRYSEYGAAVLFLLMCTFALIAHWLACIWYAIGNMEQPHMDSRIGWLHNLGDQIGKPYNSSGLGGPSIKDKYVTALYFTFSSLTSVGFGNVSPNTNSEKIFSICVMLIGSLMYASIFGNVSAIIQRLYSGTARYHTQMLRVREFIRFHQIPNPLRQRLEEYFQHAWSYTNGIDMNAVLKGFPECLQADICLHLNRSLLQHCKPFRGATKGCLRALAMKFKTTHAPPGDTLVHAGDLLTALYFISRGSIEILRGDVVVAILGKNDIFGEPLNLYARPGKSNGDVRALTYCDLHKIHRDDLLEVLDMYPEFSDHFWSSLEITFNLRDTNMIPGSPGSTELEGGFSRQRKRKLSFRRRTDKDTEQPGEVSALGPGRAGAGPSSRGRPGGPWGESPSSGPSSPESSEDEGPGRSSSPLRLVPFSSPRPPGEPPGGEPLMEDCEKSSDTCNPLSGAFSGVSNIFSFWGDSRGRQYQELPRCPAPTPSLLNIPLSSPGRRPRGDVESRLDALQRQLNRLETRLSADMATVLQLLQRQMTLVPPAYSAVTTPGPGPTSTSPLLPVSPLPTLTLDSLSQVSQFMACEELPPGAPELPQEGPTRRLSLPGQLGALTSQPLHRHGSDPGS
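U2OS cells were transduced with wild-type KCNH2 virus (2.03 x 10^8 / mL) for 4 h at room temperature, then cultured overnight at 37 C. Thallium flux was read with FluxOr dye. Rate constants were normalized to DMSO controls.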
MCF10A rerep: A quantitative high throughput screen for small molecules that induce DNA re-replication in MCF 10a normal breast cells; MCF 10A DNA re-replication, Hoechst nuclear intensity, 48 h; Potency, µM (highest dose often 46.1 µM), hits mostly activators; actives 2.9% (n = 350,000); AID 624296, 2012; note: nearly all actives have a fitted effect of over 50% in size
KB-V1 MDR tox: qHTS assay for MDR1-selective chemotherapeutics: Primary screen using the drug-selected MDR subline cells KB-V1 | KB-V1 MDR cells viability, CellTiter-Glo, 72 h | Potency, µM (titrated, usually from 46.1 µM), usual class: cytotoxic | actives 3.4% (n = 400,000); note: nearly all actives have a fitted effect of over 60% in size
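Readout: CellTiter-Glo luminescence, 10 min after addition. Cells: KB-V1 MDR subline, 72 h at 37 degrees C with compound. Analysis: corrected, normalized data fitted to concentration-effect curves.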
KB-3-1 cytotox: qHTS assay for MDR1-selective chemotherapeutics: Primary screen using the parental adenocarcinoma cell KB-3-1; KB-3-1 viability, CellTiter-Glo ATP luminescence, 72 h; Potency, µM (top dose mostly 46.1 µM), usual class: cytotoxic; actives 1.4% (n = 400,000); AID 1347075, 2019; note: nearly all actives have a fitted effect of over 60% in size
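Here the drug-naive KB-3-1 line serves as comparator for MDR sub-line selectivity; cells received compound titrations, 72 h at 37 °C, then CellTiter-Glo readout.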
A number is an active result; i = inactive; ? = inconclusive; nt = no result given; ! = not confirmed by another sample; [ ] = another dose, or the depositor's remark. Unless noted, calls come from the whole dose curve; as a rule, active = well fitted curve in the direction sought with a large enough effect; inconclusive = small, poorly fitted or top-dose-only effect, or another doubt; inactive = no such curve, though single readings can be large; an effect the other way counts as inactive or inconclusive.

SMILES	SW480 rerep	KCNH2 3.1 block	hERG WT inh	MCF10A rerep	KB-V1 MDR tox	KB-3-1 cytotox
Cc1cc(C)c(C#N)c(SCc2ccc(F)cc2)n1	i	i	i	i	?	i
NC(=O)CCCn1c(C(=O)c2cc(Cl)c(N)c(Cl)c2)c2ccc(C(F)(F)F)cc2[n+]1[O-]	i	-85.5	i	i	i	i
O=c1cc[nH]c(=S)[nH]1	i	nt	nt	i	nt	nt
Cc1cccc2cc(CN(CC3CCCO3)C(c3nnnn3Cc3ccco3)C(C)C)c(=O)[nH]c12 (stereo unspecified)	?	i	i	?	?	?
CCC(c1nnnn1C(C)(C)C)N(Cc1ccco1)Cc1cc2cccc(C)c2[nH]c1=O (stereo unspecified)	i	i	i	i	23.1µM	i
Cc1cc(C)c2c(=O)n3c(nc2c1)C(Cc1ccccc1)NC(=O)c1cccnc1-3 (stereo unspecified)	nt	i	i	nt	i	i
O=C(COC(=O)C1(c2ccc(F)cc2)CCCC1)N1CCc2ccccc21	i	i	i	i	21µM	i
CN(C)c1ccc(/C=C/c2ccnc3ccc(I)cc23)cc1	nt	nt	nt	nt	i	?
C=C1C=C(C(F)F)n2ncc(C(=O)NCc3ccc(Cl)cc3Cl)c2N1	nt	nt	nt	nt	i	i
Cc1ccc(-c2c[n+]3c(n2-c2ccccc2)CCC3)cc1	?	i	i	8.2µM	i	1.3µM
CCCCN(C(=O)c1ccc([N+](=O)[O-])s1)c1c(N)n(CC(C)C)c(=O)[nH]c1=O	i	i	i	i	i	i
CCN1CCCC1CNC(=O)c1cc2c(-c3ccc(Cl)cc3)nn(C)c2s1 (stereo unspecified)	21µM	i	i	?	?	?
O=C(Cc1cnc2ncnn2c1)N1CCc2c([nH]c3ccccc23)C1c1ccccn1 (stereo unspecified)	i	i	i	i	i	i
CCN(CC)c1ccc(/C=N/NC(=S)NCc2ccc(OC)cc2)cc1	?	i	i	10.3µM	i	i
NC(=O)c1ccc(Cn2c(C(=O)c3cc(Cl)c(N)c(Cl)c3)c3ccccc3[n+]2[O-])cc1	?	i	nt	11.6µM	i	?
FC(F)(F)c1cccc(Sc2cc(C(F)(F)F)nc(-c3ccccn3)n2)c1	i	i	i	i[0.0737 µM]	16.4µM	?
O=C1CCCC2=C1C(c1cccc(O)c1)c1c(ccc3ncccc13)N2 (stereo unspecified)	?	i	i	18µM	i	i
CCCn1nc(NC(=O)c2cccs2)c2cc3cc(OC)ccc3nc21	15µM	i	i	?	?	i
CC(C)n1c(N2CCN(S(=O)(=O)c3cccc([N+](=O)[O-])c3)CC2)nc2ccccc21	i	?	i	i	18.4µM	i
Cc1ccc(NCc2nc3ccccc3n2CCOc2ccccc2)cc1	i	i	i	i	23.1µM!	16.4µM!
COc1ccc(S(=O)(=O)N(Cc2ccccc2)c2ccccc2C(=O)N2CCOCC2)cc1	?	i	i	?	13µM	?
O=C(N/N=C/c1ccc(F)cc1)c1cc(-c2ccc3c(c2)OCO3)n[nH]1	i	i	i	29.1µM	i	i
O=C(CSc1ccc(-c2ccco2)nn1)NCc1ccccc1Cl	i	i	i	i	21µM	i
CC(C(=O)N1CCc2ccccc21)N1CCc2ccccc2C1 (stereo unspecified)	i	i	i	i	14.6µM	i
CCOC(=O)c1sc2c(c1C)C(c1cccs1)C1=C(CCCC1=O)N2 (stereo unspecified)	?	i	i	9.2µM	i	?
CC1(C(=O)NS(=O)(=O)C2CC2)CCN(C(=O)c2cc3ccccc3s2)C1 (stereo unspecified)	nt	nt	nt	nt	?	i
CC1(C)CC(=O)c2cc(-c3nc(-c4ccc(F)cc4)cs3)c(=O)[nH]c2C1	nt	nt	nt	nt	?	i
CC(=O)Nc1ccc(S(=O)(=O)Oc2ccccc2N2C(=O)C3C4CCC(C4)C3C2=O)cc1 (stereo unspecified)	i	i	i	i	i	i
